This passage reports composite z-score and composite Z-score results from PubChem BioAssay.

Each structure is given as a SMILES string. Calls of active or inactive are those of the source.

One test concerns the target Albumin (Bos taurus) (UniProt P02769). The test can be described thus: bovine serum albumin binders on microarray, profiling panel, artefact control for SMM control protein annotation, biochemical, small-molecule microarray, Alexa647 label, 635/667 nm fluorescence (AID 1118).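 Note: score merges 667 nm emission intensity and signal-to-noise per printed compound spot.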 The following applies: BSA-A647 binding, fluorescence 635 nm, higher = more signal.
Test [1] in a line: small-molecule microarray binders of probe aXIP, primary screen, biochemical, NeuroSMM set, 635/667 nm fluorescence (AID 1119).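 Note: probe is the protein aXip251-270 applied at 1 µg/mL to compound-printed slides; binding of probe to printed compounds measured as 667 nm fluorescence plus signal to noise.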 Conditions: higher = more signal, called active from +8 up or from −8 down.
Test [2] in a line: small-molecule binders of probe aNOTCH3, primary screen, biochemical, small-molecule microarray, 635/667 nm fluorescence (AID 1120).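 Note: probe is a biotin-tagged antibody raised against NOTCH3 rather than NOTCH3 protein; score merges spot fluorescence near 667 nm with spot signal to noise.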 The following applies: higher = more signal.
Test [3] in a line: small-molecule binders of probe aNOTCH2, primary screen, biochemical, small-molecule microarray, 635/667 nm fluorescence (AID 1121).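 Note: score merges feature fluorescence read at 667 nm with its signal to noise.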 The following applies: higher = more signal.
Test [4] concerns the target Carbonic anhydrase 2 (Homo sapiens) (UniProt P00918). The test can be described thus: CAII small-molecule binders, profiling panel, biochemical, small-molecule microarray, Alexa647-labelled CAII (AID 1122). Conditions: CAII-A647 binding fluorescence, higher = more signal.
A short description of test [5]: COS7 lysate on small-molecule microarray, probe aHis, 635 nm (AID 1123).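 Note: z-score combines 667nm fluorescence intensity with signal-to-noise per printed compound spot.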 The following applies: COS7 cell lysate, fluorescence, higher = more signal.
Test [6] is described as follows: compound binding in COS7 lysate, probe aLAP1, primary screen, cell lysate, small-molecule microarray (AID 1124).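 Note: lysate comes from COS7 cells expressing LAP1 and is applied at 0.3 µg/mL; score merges spot fluorescence near 667 nm with signal-to-noise over triplicate slides.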 The following applies: probe aLAP1, fluorescence, higher = more signal.
Another test deals with Sam68 (KHDRBS1). The test can be described thus: Sam68 small-molecule binders, primary screen, biochemical, small-molecule microarray, 635 nm fluorescence (AID 1125).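 Note: score merges 667 nm channel intensity with signal to noise over triplicate slides.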 Conditions: small-molecule microarray binding, higher = more signal.
The test system of test [7] is Chordin-like protein 2 (CHRDL2). The test can be described thus: CHRDL2 small-molecule binders, primary screen, biochemical, small-molecule microarray, 635 nm fluorescence (AID 1126).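 Note: printed compound slides probed with Chrdl2 protein at 4 µg/mL for 1 h at 4 C; score merges 667 nm emission intensity with signal to noise over three replicate slides.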 Conditions: small-molecule microarray binding, fluorescence 635 nm; higher = more signal.
Test [8] concerns the target Concanavalin-A (Canavalia ensiformis) (UniProt P02866). The test can be described thus: ConA small-molecule binders, primary screen, artefact control for SMM control protein annotation, biochemical, small-molecule microarray, Alexa647 label, 635 nm (AID 1127).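 Note: z combines 667 nm emission intensity with signal-to-noise across three replicate slides.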 The following applies: ConA-A647 binding fluorescence, higher = more signal.

Chain of Albumin (Bos taurus) (P02769 whole entry, looked up): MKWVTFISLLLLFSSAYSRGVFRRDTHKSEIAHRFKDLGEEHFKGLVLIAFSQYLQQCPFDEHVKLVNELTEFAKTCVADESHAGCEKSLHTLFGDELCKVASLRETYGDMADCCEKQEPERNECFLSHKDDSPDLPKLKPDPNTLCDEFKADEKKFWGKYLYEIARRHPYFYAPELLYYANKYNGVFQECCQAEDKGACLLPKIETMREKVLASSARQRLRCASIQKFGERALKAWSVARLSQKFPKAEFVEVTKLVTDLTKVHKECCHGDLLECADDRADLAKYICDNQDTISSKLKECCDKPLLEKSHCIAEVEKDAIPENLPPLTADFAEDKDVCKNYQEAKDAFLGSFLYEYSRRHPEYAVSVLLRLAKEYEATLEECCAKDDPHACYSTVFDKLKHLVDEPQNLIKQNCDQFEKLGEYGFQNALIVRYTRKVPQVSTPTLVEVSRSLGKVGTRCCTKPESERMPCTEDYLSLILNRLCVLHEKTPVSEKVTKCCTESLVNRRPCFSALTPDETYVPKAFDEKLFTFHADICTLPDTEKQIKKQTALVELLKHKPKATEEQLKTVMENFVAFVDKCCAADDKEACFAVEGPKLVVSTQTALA
Chain of Concanavalin-A (Canavalia ensiformis) (P02866 whole entry, looked up): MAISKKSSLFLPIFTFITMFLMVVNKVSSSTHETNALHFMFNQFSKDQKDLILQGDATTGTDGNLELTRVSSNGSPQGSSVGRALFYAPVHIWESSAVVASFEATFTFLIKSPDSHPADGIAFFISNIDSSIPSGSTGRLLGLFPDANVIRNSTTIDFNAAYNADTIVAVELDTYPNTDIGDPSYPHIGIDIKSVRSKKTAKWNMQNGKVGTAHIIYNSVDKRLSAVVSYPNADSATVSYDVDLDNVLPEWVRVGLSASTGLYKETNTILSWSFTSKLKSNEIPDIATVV

As to `COC(=O)[C@]1(CCC(=O)OC(C)(C)C)N=C(c2ccc(OCCCO)cc2)O[C@@H]1c1ccccc1N=[N+]=[N-]`, the composite z-score with Albumin (Bos taurus) was -0.257; in [2] it was -0.122; in test [3], -0.0618; in test [4] it was 0.589; in test [5], 1.63; in [6], 0.254. For the same molecule, the composite z-score with Sam68 (KHDRBS1) was 0.68; in test [7], -0.444; in [8], 0.589. Besides, the composite Z-score in test [1] is 0.62 (inactive).

In the case of `C=CCNC(=O)[C@H]1[C@@H]2C(=O)O[C@@H](c3ccccc3)[C@@H](c3ccccc3)N2[C@@H](c2ccc(OCCO)cc2)[C@]12C(=O)Nc1ccc(C#CC3(O)CCCCCC3)cc12`, the composite z-score came to 0.483 with Albumin (Bos taurus); 0.257 in test [2]; 0.0111 in test [3]; 0.184 in test [4]; 1.29 in test [5]; 1.09 in [6]. In addition, the figures for the composite z-score (in the test on Sam68 (KHDRBS1); in test [7]; in [8]) were 1.34, 0.721 and 1.13, respectively. The composite Z-score in test [1] was 0.238 (inactive).

Take `CC1CC/C=C\[C@H]2OC34C=CCN(c5ccc6ccccc6c5)C(=O)[C@H]3N(C(C)CO)C(=O)[C@@H]4C2C(=O)O1` (stereo not given in full): the composite z-score is -0.333 with Albumin (Bos taurus); -0.226 in test [2]; -0.181 in test [3]; 0.725 in test [4]; -0.976 in [5]; 0.105 in test [6]. The values for the composite z-score (in the test with Sam68 (KHDRBS1); in test [7]; in test [8]) were -0.849, -0.837 and -0.654, respectively. Also, the composite Z-score in [1] was -0.105 (inactive).

Take `C=CCC(OC(C)=O)[C@@H]1[C@@H](N(Cc2cc3ccccc3o2)C(=O)c2cccc3ccccc23)c2cc(OCCCO)ccc2N1C(=O)c1ccc2ccccc2n1` (stereo not given in full): the composite z-score is 0.423 with Albumin (Bos taurus); 0.0155 in test [2]; -0.147 in test [3]; 0.112 in test [4]; -0.197 in test [5]; 0.637 in [6]. Further, the composite z-score in the test with Sam68 (KHDRBS1) was 0.31; in test [7] it was 0.0615; in test [8], -0.495. In addition, the composite Z-score in test [1] is -0.315 (inactive).

For the molecule `COCCOC(=O)N1C(=O)[C@@]2(c3cc(C#CCNC(N)=O)ccc31)[C@H](C(=O)Nc1nc3ccccc3s1)[C@H]1C(=O)O[C@H](c3ccccc3)[C@H](c3ccccc3)N1[C@@H]2c1ccccc1OCCO`, the composite z-score is 0.074 with Albumin (Bos taurus); 0.0306 in test [2]; -0.0432 in test [3]; 0.47 in test [4]; 1.17 in test [5]; 0.151 in test [6]. Further, the values for the composite z-score (in the test on Sam68 (KHDRBS1); in test [7]; in test [8]) were 0.975, 1.23 and 1.04, respectively. Moreover, in [1], the composite Z-score was -0.523 (inactive).

As for `COc1ccc(C#Cc2ccc3c(c2)[C@]2(C(=O)N3)[C@H](C(=O)O)[C@H]3C(=O)O[C@H](c4ccccc4)[C@H](c4ccccc4)N3[C@@H]2c2ccccc2OCCO)cc1`, the composite z-score with Albumin (Bos taurus) was 0.594; in test [2], -0.301; in test [3], -0.0069; in test [4] it was 0.509; in test [5], 1.08; in [6], 0.387. In addition, the composite z-score in the test with Sam68 (KHDRBS1) is 1.31; in test [7], 0.117; in test [8], 1.14. For the same molecule, in test [1], the composite Z-score is 0.493 (inactive).

On to `O=C1C[C@@](C(=O)NC2CC2)(c2ccc([N+](=O)[O-])cc2)[C@@H](c2ccc(CO)cc2)N1C1CCCCC1`, for which the composite z-score with Albumin (Bos taurus) was 0.535; in test [2], 0.11; in test [3] it was -0.0995; in test [4], 0.512; in test [5] it was 2.7; in test [6] it was 0.0901. In addition, the results for the composite z-score (in the test with Sam68 (KHDRBS1); in [7]; in [8]) were 1.28, 0.43 and 0.704, respectively. Moreover, the composite Z-score in [1] was 0.002 (inactive).

In the case of `COC(=O)C(CC#Cc1ccc2c(c1)[C@]1(C(=O)N2)[C@H](C(=O)NC[C@H](O)c2ccccc2)[C@H]2C(=O)O[C@H](c3ccccc3)[C@H](c3ccccc3)N2[C@@H]1c1ccccc1OCCO)C(=O)OC`, the composite z-score with Albumin (Bos taurus) is -0.119; in test [2] it was 0.0779; in test [3], -0.115; in test [4] it was 0.376; in test [5], 2.14; in test [6], 0.298. The composite z-score amounted to 1.25 in the test on Sam68 (KHDRBS1), 0.557 in test [7] and 1.01 in [8]. For the same molecule, the composite Z-score in [1] was -0.154 (inactive).

On to `CCCC=C(CCC)[C@@H](NC(=O)OCC(C)C)c1ccc(C(=O)OC)cc1`, for which the composite z-score is -0.0782 in the test with Albumin (Bos taurus); -0.0328 in test [2]; -0.15 in test [3]; 0.133 in test [4]; 0.141 in test [5]; 0.35 in [6]. The composite z-score came out at 0.687 in the test on Sam68 (KHDRBS1), 0.436 in test [7] and 0.256 in [8]. In addition, the composite Z-score in [1] was -0.773 (inactive).

For the molecule `COC(=O)[C@@]1(Cc2ccc(F)cc2)[C@H]2c3cc(C(=O)N4CCCC4)n(CCc4ccccn4)c3C[C@H]2CN1C(=O)c1ccccc1`, the composite z-score with Albumin (Bos taurus) came out at 0.634; in test [2], 0.0488; in [3], 0.186; in test [4] it was 0.852; in [5], 2.13; in test [6] it was 0.233. The composite z-score with Sam68 (KHDRBS1) was 0.0315; in [7], -0.163; in test [8] it was 0.222. In addition, the composite Z-score in [1] was 0.191 (inactive).

For the molecule `COC(=O)C(CC#Cc1ccc2c(c1)[C@]1(C(=O)N2)[C@H](c2ccccc2OCCO)N2[C@H](c3ccccc3)[C@H](c3ccccc3)OC(=O)[C@H]2[C@@H]1C(=O)N1CCc2cc(OC)c(OC)cc2C1)C(=O)OC`, the composite z-score was 0.185 with Albumin (Bos taurus); 0.172 in test [2]; -0.14 in [3]; 0.661 in test [4]; 1.19 in [5]; 0.653 in test [6]. The composite z-score was determined as 1.29 in the test on Sam68 (KHDRBS1), 0.618 in [7] and 0.914 in test [8]. Besides, in [1], the composite Z-score is 0.0296 (inactive).

Regarding `CCOC(=O)C[C@H]1[C@H](OC(=O)c2ccccc2-c2ccccc2)[C@@H](NC(=O)C2CCCCC2)c2cc(OCCCO)ccc2N1C(=O)c1ccc2ccccc2n1`, the composite z-score is 0.632 with Albumin (Bos taurus); 0.0553 in test [2]; -0.037 in [3]; 0.258 in [4]; 0.249 in test [5]; 0.358 in test [6]. Besides, the figures for the composite z-score (in the test with Sam68 (KHDRBS1); in [7]; in test [8]) were 1.07, 0.162 and -0.0181, respectively. Further, the composite Z-score in test [1] was 0.0805 (inactive).

Turning to `CC(C)(C)OC(=O)CC[C@@]1(C(=O)NCCN2CCOCC2)N=C(c2ccc(OCCCO)cc2)O[C@@H]1c1ccccc1CN=[N+]=[N-]`, the composite z-score is 0.812 with Albumin (Bos taurus); 0.0488 in test [2]; -0.112 in [3]; 0.245 in test [4]; 1.17 in [5]; 0.59 in [6]. The composite z-score is 0.696 in the test with Sam68 (KHDRBS1), -0.743 in [7] and 1.08 in test [8]. For the same molecule, the composite Z-score in test [1] is 2.03 (inactive).

Turning to `C[N+](C)(C)CCCCNC(=O)[C@H]1C[C@H]2C(=O)N[C@@H](Cc3ccccc3)C(=O)N2[C@H]1c1cccc(OCCO)c1`, the composite z-score in the test with Albumin (Bos taurus) was -1.43; in [2], 0.0401; in [3], -0.1; in [4], 0.542; in test [5] it was 1.71; in test [6] it was 1.3. The composite z-score was 0.669 in the test with Sam68 (KHDRBS1), 1.5 in [7] and 1.1 in test [8]. In addition, the composite Z-score in [1] is 0.466 (inactive).

As for `O=C(N1CCOCC1)[C@@]1(Cc2ccccc2)COC(c2ccc(OCCCO)cc2)=N1`, the composite z-score came to 1 with Albumin (Bos taurus); 0.14 in test [2]; 0.245 in test [3]; 0.769 in test [4]; 2.7 in test [5]; 0.872 in test [6]. Further, the composite z-score with Sam68 (KHDRBS1) is 1.19; in test [7], -0.354; in test [8], 0.578. Further, the composite Z-score in [1] is -0.0252 (inactive).

For `O=C(NC1CC1)[C@@H]1c2ccccc2C(=O)N(Cc2ccc(OC(F)(F)F)cc2)[C@H]1c1ccc(CO)cc1`, the composite z-score with Albumin (Bos taurus) is 0.22; in [2], -0.1; in test [3], -0.0974; in test [4], 0.642; in test [5], 1.41; in [6], -0.169. The values for the composite z-score (with Sam68 (KHDRBS1); in test [7]; in [8]) were 0.932, -0.584 and -0.037, respectively. In addition, in test [1], the composite Z-score was 0.061 (inactive).
